Source: ChEMBL document CHEMBL1961873, “Compounds: GSK PKIS; Assays: Nanosyn kinase panel” (2012)

What was measured:
[1] = target: Tyrosine-protein kinase SYK (Homo sapiens) (UniProt P43405); details: at 1 µM
[2] = target: T1, Tyrosine-protein kinase Tec (Homo sapiens) (UniProt P42680); details: at 0.1 µM
T1 sequence (whole entry): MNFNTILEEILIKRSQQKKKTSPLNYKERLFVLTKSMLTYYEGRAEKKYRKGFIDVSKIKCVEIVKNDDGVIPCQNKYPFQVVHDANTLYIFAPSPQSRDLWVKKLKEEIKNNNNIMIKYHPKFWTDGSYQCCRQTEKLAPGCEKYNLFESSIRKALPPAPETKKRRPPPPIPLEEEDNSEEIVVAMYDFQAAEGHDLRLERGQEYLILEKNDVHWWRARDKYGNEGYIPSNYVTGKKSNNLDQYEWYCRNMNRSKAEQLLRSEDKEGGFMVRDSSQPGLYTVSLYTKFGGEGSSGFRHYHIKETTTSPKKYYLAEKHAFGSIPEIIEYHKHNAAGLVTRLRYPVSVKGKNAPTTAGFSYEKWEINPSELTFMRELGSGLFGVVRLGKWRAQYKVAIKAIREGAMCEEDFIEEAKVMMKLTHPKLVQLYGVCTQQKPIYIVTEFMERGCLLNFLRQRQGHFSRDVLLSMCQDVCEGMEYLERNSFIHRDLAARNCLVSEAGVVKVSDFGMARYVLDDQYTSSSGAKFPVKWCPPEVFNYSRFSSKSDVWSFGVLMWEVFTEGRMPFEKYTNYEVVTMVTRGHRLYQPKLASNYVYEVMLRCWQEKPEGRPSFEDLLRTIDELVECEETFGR

[3] = target: T1, Tyrosine-protein kinase Tec (Homo sapiens); details: at 1 µM
[4] = target: Angiopoietin-1 receptor (Homo sapiens) (UniProt Q02763); details: at 0.1 µM
Chain of Angiopoietin-1 receptor (Homo sapiens) (Q02763 whole entry): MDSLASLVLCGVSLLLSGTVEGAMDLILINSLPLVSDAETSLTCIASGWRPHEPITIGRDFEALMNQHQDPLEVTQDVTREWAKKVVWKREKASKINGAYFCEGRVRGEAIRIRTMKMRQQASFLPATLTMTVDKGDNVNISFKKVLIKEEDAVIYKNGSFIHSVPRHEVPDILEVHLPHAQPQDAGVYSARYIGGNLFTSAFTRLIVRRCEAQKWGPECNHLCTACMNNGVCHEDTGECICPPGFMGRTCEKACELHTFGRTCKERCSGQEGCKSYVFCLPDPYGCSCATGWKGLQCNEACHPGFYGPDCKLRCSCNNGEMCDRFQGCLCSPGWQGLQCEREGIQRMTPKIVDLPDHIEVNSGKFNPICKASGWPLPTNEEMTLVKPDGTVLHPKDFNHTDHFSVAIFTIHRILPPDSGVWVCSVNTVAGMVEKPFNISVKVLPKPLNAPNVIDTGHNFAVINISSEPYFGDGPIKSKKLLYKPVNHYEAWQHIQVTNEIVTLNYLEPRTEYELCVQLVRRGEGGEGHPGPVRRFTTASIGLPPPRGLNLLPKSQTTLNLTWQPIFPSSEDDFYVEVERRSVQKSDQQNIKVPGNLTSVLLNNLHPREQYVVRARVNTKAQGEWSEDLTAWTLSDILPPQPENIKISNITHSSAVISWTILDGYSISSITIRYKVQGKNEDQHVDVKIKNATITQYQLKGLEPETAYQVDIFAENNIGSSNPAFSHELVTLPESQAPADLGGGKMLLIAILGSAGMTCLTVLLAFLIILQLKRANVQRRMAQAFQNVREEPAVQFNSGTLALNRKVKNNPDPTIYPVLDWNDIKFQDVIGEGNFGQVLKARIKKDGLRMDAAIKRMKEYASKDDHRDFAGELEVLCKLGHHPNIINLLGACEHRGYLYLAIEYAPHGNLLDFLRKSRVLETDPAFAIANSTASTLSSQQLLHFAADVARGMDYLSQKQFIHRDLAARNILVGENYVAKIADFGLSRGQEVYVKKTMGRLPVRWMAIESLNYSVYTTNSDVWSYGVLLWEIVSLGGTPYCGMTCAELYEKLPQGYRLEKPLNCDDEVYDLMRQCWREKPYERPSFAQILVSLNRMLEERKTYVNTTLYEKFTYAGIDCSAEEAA

[5] = target: Angiopoietin-1 receptor (Homo sapiens) (UniProt Q02763); details: at 1 µM
[6] = target: T2, Non-receptor tyrosine-protein kinase TNK1 (Homo sapiens) (UniProt Q13470); details: at 0.1 µM
T2 sequence (whole entry): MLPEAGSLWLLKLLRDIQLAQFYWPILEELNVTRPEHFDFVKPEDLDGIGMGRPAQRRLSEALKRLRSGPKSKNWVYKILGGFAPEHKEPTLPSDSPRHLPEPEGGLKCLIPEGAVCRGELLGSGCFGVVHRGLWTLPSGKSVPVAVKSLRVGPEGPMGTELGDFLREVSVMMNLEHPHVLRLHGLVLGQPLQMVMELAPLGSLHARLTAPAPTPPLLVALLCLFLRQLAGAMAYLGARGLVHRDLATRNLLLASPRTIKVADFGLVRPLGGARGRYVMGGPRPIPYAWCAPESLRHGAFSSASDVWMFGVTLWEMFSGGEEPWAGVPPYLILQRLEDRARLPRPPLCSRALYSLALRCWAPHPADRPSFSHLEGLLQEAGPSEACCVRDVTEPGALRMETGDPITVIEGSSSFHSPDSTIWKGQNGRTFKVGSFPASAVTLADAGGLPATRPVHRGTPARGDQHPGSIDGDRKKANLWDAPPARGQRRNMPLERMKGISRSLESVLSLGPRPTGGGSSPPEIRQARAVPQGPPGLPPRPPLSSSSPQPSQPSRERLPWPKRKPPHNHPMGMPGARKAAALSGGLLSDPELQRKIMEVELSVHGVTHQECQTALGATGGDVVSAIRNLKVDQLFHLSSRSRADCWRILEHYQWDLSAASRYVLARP

[7] = target: T2, Non-receptor tyrosine-protein kinase TNK1 (Homo sapiens); details: at 1 µM
[8] = target: Activated CDC42 kinase 1 (Homo sapiens) (UniProt Q07912); details: at 0.1 µM
Chain of Activated CDC42 kinase 1 (Homo sapiens) (Q07912 whole entry, looked up): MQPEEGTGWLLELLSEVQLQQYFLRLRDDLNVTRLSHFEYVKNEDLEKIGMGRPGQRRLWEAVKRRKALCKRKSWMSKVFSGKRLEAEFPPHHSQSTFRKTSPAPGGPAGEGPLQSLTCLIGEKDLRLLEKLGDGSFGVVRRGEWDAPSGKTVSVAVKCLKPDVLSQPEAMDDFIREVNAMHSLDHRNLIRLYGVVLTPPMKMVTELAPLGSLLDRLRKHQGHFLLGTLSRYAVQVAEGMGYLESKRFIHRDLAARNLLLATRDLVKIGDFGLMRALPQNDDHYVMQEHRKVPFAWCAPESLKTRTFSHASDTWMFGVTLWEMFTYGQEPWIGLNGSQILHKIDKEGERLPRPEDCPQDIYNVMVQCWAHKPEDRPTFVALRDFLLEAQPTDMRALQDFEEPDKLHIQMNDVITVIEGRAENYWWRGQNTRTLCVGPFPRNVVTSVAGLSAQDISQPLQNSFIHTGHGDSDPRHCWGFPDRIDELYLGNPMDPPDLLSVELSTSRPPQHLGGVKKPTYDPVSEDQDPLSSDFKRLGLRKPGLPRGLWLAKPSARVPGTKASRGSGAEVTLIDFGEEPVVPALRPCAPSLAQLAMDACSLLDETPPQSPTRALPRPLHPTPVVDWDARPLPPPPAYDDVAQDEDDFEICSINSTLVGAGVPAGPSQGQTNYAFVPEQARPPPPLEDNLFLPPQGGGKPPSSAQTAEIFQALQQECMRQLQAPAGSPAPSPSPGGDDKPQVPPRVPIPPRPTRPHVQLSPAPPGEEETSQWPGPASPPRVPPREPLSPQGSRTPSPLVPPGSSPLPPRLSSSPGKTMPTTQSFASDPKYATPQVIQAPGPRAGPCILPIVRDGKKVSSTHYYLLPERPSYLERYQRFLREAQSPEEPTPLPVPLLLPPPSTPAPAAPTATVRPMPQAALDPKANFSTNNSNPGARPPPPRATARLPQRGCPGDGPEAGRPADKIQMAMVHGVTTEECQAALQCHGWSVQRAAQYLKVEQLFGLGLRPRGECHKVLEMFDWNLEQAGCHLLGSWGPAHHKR

[9] = target: Activated CDC42 kinase 1 (Homo sapiens) (UniProt Q07912); details: at 1 µM
[10] = target: High affinity nerve growth factor receptor (Homo sapiens) (UniProt P04629); details: at 0.1 µM;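 also: each value is a mean of replicate percent inhibition readings against TRKA kinase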
Chain of High affinity nerve growth factor receptor (Homo sapiens) (P04629 33-796 limits assumed): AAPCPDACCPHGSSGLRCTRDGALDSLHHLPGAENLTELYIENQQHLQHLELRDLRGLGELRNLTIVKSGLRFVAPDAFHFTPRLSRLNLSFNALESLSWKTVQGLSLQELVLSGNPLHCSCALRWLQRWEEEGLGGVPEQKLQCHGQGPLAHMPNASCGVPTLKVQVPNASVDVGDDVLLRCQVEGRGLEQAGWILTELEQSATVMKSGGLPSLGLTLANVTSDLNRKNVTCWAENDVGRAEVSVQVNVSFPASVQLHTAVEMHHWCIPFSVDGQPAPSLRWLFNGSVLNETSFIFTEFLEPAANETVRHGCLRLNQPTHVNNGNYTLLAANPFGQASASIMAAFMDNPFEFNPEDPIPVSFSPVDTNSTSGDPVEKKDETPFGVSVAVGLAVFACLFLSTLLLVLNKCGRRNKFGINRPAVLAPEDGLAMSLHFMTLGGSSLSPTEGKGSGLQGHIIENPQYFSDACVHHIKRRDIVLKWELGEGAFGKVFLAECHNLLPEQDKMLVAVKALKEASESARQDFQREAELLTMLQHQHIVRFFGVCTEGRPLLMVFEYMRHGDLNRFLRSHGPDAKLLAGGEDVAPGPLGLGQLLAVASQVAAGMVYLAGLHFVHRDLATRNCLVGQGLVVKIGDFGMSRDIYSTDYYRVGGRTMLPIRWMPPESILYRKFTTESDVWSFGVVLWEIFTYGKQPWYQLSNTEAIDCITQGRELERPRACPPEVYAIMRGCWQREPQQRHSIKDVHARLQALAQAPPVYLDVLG

| Structure (SMILES) | inhibition [1] [%] | inhibition [2] [%] | inhibition [3] [%] | inhibition [4] [%] | inhibition [5] [%] | inhibition [6] [%] | inhibition [7] [%] | inhibition [8] [%] | inhibition [9] [%] | inhibition [10] [%] |
| --- | --- | --- | --- | --- | --- | --- | --- | --- | --- | --- |
| O=C(Nc1n[nH]c2cc(-c3cc(F)ccc3F)ccc12)C1CC1 | 1.24 | 2.72 | 4.04 | 3.35 | 9.26 | 1.68 | 7.03 | -0.01 | -0.8 | 3.75 |
| NS(=O)(=O)c1ccc(N/N=C2\C(=O)Nc3ccc(C(=O)NCCCn4ccnc4)cc32)cc1 | -1.66 | 3.92 | 10.5 | 2.3 | 5.99 | 6.1 | 16.5 | 0.41 | 3.98 | 2.34 |
| COC(=O)Nc1nc2ccc(Sc3ccc(NC(=O)Nc4cc(C(F)(F)F)ccc4F)cc3)cc2[nH]1 | -0.54 | 3.34 | 5.46 | 21.1 | 70.7 | 2.15 | 25.3 | 0.06 | 1.64 | 62.7 |
| NC(=O)c1cc(-c2ccncc2)cc(-c2ccccc2)c1N | 1.64 | 18.5 | 58.7 | 3.02 | 6.28 | 1.93 | 6.5 | 1.25 | 7.25 | 1.66 |
| Cc1ccc(NC(=O)c2ccoc2)cc1-c1ccc(C(=O)NCC2CC2)cc1 | -2.99 | 0.28 | 3.18 | 1.56 | 3.38 | 0.21 | 5.38 | 0.62 | 0.64 | 2.04 |
| C/C(Nc1ccc(S(N)(=O)=O)cc1)=C1/C(=O)Nc2ccccc21 | 0.6 | -1.54 | -2.14 | 0.44 | 2.44 | -3.91 | 9.56 | -1.14 | 0.65 | 4.48 |
| NS(=O)(=O)c1ccc(Nc2cc(-c3ccc(O)c(F)c3)n[nH]2)cc1 | -1.99 | -1.66 | 0.4 | 2.97 | 21.7 | -4.31 | 24.3 | -1.31 | -1.02 | 5.68 |
| CS(=O)(=O)CCNCc1cc(-c2cc3c(Nc4ccc(OCc5cccc(F)c5)c(Cl)c4)ncnc3s2)cs1 | 1.7 | 7.25 | 7 | 8.64 | 10.7 | 1.8 | 6.39 | 1.66 | 5.79 | 2.34 |
| O=C(Nc1n[nH]c2nc(-c3ccco3)ccc12)C1CC1 | 1.5 | 1.47 | 3.97 | 5.28 | 10.4 | 0.16 | 1.24 | -0.07 | 0.93 | 4.04 |
| COc1ccc(-c2ccc3c(NC(=O)C4CC4)n[nH]c3n2)cc1 | -2.02 | 0.87 | 2.47 | 2.75 | 5.88 | 1.34 | 12 | 0.32 | 1.42 | -0.67 |
| NC(=O)Cc1ccccc1Oc1nccc(-c2c(-c3ccc(F)cc3)ncn2C2CCNCC2)n1 | -0.38 | 4.14 | 4.45 | 3.62 | 4.3 | -0.61 | -3.16 | 1.43 | 2.74 | -0.18 |
| Fc1ccc(-c2ncn(CCCN3CCOCC3)c2-c2ccncc2)cc1 | -1.02 | -0.04 | 2.36 | 1.37 | 1.99 | 0.29 | -6.97 | -0.82 | -1.72 | -2.6 |
| COc1ccc(C2=C(N3CCc4ccccc43)C(=O)NC2=O)cc1 | 2.15 | 5.51 | 6.81 | 2.29 | 3.07 | 4.3 | 13.9 | 1.51 | 2.14 | 5.01 |
| CS(=O)(=O)CCNCc1ccc(-c2ccc3ncnc(Nc4ccc(OCc5ccccc5)c(Br)c4)c3c2)o1 | -5.01 | -2.31 | 1.49 | 0.77 | 4.68 | 0.59 | 14.6 | -0.17 | 1.61 | 1.4 |
| NC(=O)c1ccc(Oc2nccc(-c3c(-c4ccc(F)cc4)ncn3C3CCNCC3)n2)cc1 | 2.71 | 8.39 | 6.14 | 5.16 | 6.4 | 4.4 | 4.01 | 0.55 | 1.67 | 2.53 |
| CCc1cccc(CC)c1/C=C/c1cncc(C(=O)NC)c1 | -0.49 | 4.18 | 7.25 | 1.3 | 3.17 | 5.96 | 10.2 | 1.3 | 2.37 | 1.94 |
| C[C@@H](Oc1cc(-n2cnc3ccc(OCC4CCN(C)CC4)cc32)sc1C(N)=O)c1ccccc1Cl | 2.34 | 6.45 | 6.29 | 4.83 | 19.8 | 7.13 | 26.1 | 3.05 | 19.8 | 1.86 |

| Structure (SMILES) | inhibition [1] [%] | inhibition [2] [%] | inhibition [3] [%] | inhibition [4] [%] | inhibition [5] [%] | inhibition [6] [%] | inhibition [7] [%] | inhibition [8] [%] | inhibition [9] [%] | inhibition [10] [%] |
| --- | --- | --- | --- | --- | --- | --- | --- | --- | --- | --- |
| COc1cccc(-n2cnc3c(N/N=C/c4ccncc4)ncnc32)c1 | -1.09 | -2.49 | 5.03 | -0.9 | 9.67 | 1.98 | 19.3 | 0.06 | 3.07 | -1.67 |
| NCc1ccc(-n2c(-c3nonc3N)nc3cnccc32)cc1 | -0.51 | 4.69 | 4.95 | 2.68 | 3.28 | 5.04 | 3.5 | 1.93 | 5.77 | 1.82 |
| COc1ccc2ncn(-c3cc(O[C@H](C)c4ccccc4Cl)c(C(N)=O)s3)c2c1 | -3.45 | -2.01 | 0.84 | 1.72 | 7.48 | 3.02 | 24.1 | 0.31 | 1.16 | 8.17 |
| Cc1ccc(C(=O)NC(C)C)cc1-c1ccc(C(=O)NCC2CC2)cc1 | -0.36 | -2.75 | -2.37 | -0.76 | -0.28 | -4.74 | -5.58 | -0.81 | 0.35 | -0.37 |
| c1ccc(-c2n[nH]cc2-c2ccnc(-c3ccc(OCCN4CCOCC4)cc3)c2)nc1 | -0.16 | 3.84 | 4.59 | 4.66 | 7.13 | 0.24 | -5.31 | 5.48 | 5.14 | -3.86 |
| c1ccc(Oc2ccc(Nc3ncc(-c4ccccc4)o3)cc2)cc1 | 2.28 | 2.6 | 2.98 | 0.12 | 1.44 | 0.99 | 3.43 | 0.99 | 2.91 | 1.43 |
| FC(F)(F)c1cccc(Nc2nccc(-c3cnn4nc(-c5ccccc5)ccc34)n2)c1 | -6.97 | -0.76 | 4.7 | 0.12 | 4.87 | 1.51 | 8.59 | 0.76 | 1.15 | -0.16 |
| COc1cc2ncn(-c3cc(OCCc4ccccc4)c(C(N)=O)s3)c2cc1OC | -0.89 | 2.52 | 4.4 | 3.5 | 14.9 | 2.85 | 13.5 | 0.78 | 2.21 | 1.42 |
| CN(C)CCOc1ccc(-c2cc(-c3ccc4c(c3)CCC4=NO)c(-c3ccncc3)o2)cc1 | 0.74 | 0.39 | 1.01 | 0.77 | 11.6 | 2.33 | 20.8 | -1.03 | 0.17 | -1.52 |
| Cc1nnc(-c2ccc(C)c(-c3ccc(C(=O)NCc4ccc(Cl)cc4)cc3)c2)o1 | -1 | 0.01 | 0.03 | 4.45 | 6.89 | 0.68 | 5.31 | 0.65 | 0.3 | 2.65 |
| Nc1nccc(-c2c(-c3ccc(F)cc3)ncn2C2CCC(O)CC2)n1 (stereo not given) | 4.19 | -0.76 | 5.34 | -0.11 | 4.5 | -3.34 | 8.33 | -0.32 | 0.4 | 0.87 |
| CNC(=O)c1cncc(/C=C/c2c(C)cccc2C)c1 | -0.51 | 5.68 | 38.2 | -0.16 | 7.69 | 0.82 | 16.5 | 0.76 | 9.44 | 3.36 |
| Fc1ccc(-c2nc3n(c2-c2ccncc2)CCS3)cc1 | 2.02 | 0.9 | 2.31 | 3.17 | 5.76 | 1.24 | -1.81 | 0.78 | 0.1 | 2.38 |
| Cc1ccc(C(=O)NC2CCC2)cc1-c1ccc(C(=O)NCC2CC2)cc1 | 0.85 | 3.37 | 2.28 | 2.59 | 1.2 | -0.31 | -1.43 | 1.04 | 1.08 | -0.6 |
| N#Cc1ccc(Oc2nccc(-c3c(-c4ccc(F)cc4)ncn3C3CCNCC3)n2)cc1 | -3.55 | 2.34 | 5.61 | 3.13 | 8.62 | -0.15 | 2.6 | 0.82 | 2.05 | 2.46 |
| CN(C)c1ccc2c(c1)/C(=C/Nc1ccc(S(N)(=O)=O)cc1)C(=O)N2 | 0.31 | 1.4 | 2.35 | 1.03 | 5.59 | 0.71 | 5.7 | 0.14 | 1.79 | 6.93 |
| NS(=O)(=O)c1ccc(N/N=C2\C(=O)Nc3ccc(-c4cnco4)cc32)cc1 | -1.05 | -1.76 | 4.09 | 3.92 | 4.65 | 9.41 | 44.4 | -0.82 | 0.92 | 4.49 |
